# Marburg entry inh = inhibitors of Marburg virus binding or cell entry. Marburg virus pseudotyped entry inhibition, cell reporter. Potency, µM (highest dose often 37.8 µM), for inactives: at the highest dose activity change, negative = inhibition, usual class: inhibitors. 300,000 compounds, 1.8% hits. AID 540276; calls by dose curve; tested in HEK293 cells; also: potency is read from the fitted curve at half-maximal effect
# LASV entry inh = Lassa virus entry inhibition. Lassa virus pseudotype entry inhibition, cell reporter. Potency, µM (series often up to 37.9 µM), without a hit: at the highest dose activity change, negative = inhibition, actives largely listed as inhibitors. 300,000 compounds, 1.2% hits; calls by dose curve; tested in HEK293 cells; also: potency is read from the fitted curve at half-maximal effect; nearly all actives have a fitted effect of over 50% in size
# FMDV antiviral = foot and mouth disease virus antiviral activity; FMDV antiviral cell-based qHTS; Potency, µM (titrated, usually from 57.9 µM), without a hit: at the top dose activity change, negative = inhibition, usual class: inhibitors; 410,000 compounds, 1.2% hits; calls by dose curve; tested in HEK293T cells; also: read-out not given here; potency is read from the fitted curve at half-maximal effect; nearly all actives have a fitted effect of over 45% in size
# FBPA Giardia inh = Giardia lamblia aldolase inhibition; A8B2U2; AID 2451; purified Giardia FBPA; 290,000 compounds, 0.71% hits; Potency, µM (series often up to 59.6 µM), inactives show at the top dose activity, negative = inhibition, usual class: inhibitors; also: potency is read from the fitted curve at half-maximal effect; nearly all actives have a fitted effect of over 55% in size
# Target sequence (A8B2U2 whole entry, looked up): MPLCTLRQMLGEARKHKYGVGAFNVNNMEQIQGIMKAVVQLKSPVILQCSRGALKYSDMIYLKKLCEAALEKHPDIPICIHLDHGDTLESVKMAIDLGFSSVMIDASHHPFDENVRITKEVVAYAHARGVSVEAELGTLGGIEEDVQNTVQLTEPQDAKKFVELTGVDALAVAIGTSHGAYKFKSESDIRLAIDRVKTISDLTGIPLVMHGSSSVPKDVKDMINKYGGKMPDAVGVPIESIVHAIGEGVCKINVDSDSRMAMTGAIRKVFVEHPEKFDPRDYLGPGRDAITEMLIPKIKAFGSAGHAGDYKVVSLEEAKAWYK
#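 40 nM FBPA preincubated 10 min at RT with compound (up to 57.5 uM final), then substrate plus GAPDH/TPI/NAD/arsenate coupling and diaphorase/resazurin added. Fluorescence read after 20 min at RT, 525/598 nm.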
# HCV inhibitor = HCV inhibition; 340,000 compounds, 3.4% hits; Huh7.5.1 HCVcc-Cre infection, luciferase reporter, 44 h; AID 651820; Potency, µM (highest dose often 41.8 µM), for inactives: at the top dose activity change, negative = inhibition, hits mostly inhibitors; also: potency is read from the fitted curve at half-maximal effect
#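 A cell-based infection assay in which seeded cells (1,000 per well) receive test compound after 4 h, are inoculated with HCVcc-Cre at approximately 0.5 moi, and are incubated 44 h before luminescence detection.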
# HCMV inh = human cytomegalovirus inhibition; AID 1259415; activity change, negative = inhibition, % at 57.5 µM; 410,000 compounds, 4.5% hits; HFF cells, HCMV-luciferase reporter, 72 h; hits give low values; in the data active = activity change below about -60%; inconclusive = no clear call, values can overlap the other calls; inactive = above about -39%
#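 Human foreskin fibroblasts infected with luciferase-reporter HCMV at MOI 1 PFU/cell, compounds at two doses. Luciferase measured 72 h post infection; normalized to buffer-only basal and Salinomycin (10uM) controls.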
# The depositor's hits bear a star; ? = inconclusive; / = not tested or not shown; + = active, no number; ! = not confirmed by another sample; [ ] = another dose, or the depositor's remark. Rows were chosen to be rich in hits. Some 8.3% of all compounds tested hit in one or more screens of this group. Unless noted, calls follow the shape of the dose curve; as a rule, active = well fitted curve in the direction sought with a large enough effect; inconclusive = small, poorly fitted or top-dose-only effect, or another doubt; inactive = no such curve, though single readings can be large; an effect the other way counts as inactive or inconclusive. % is scaled to controls: 0 for no effect and ±100 for the full control effect.
SMILES,Marburg entry inh,LASV entry inh,FMDV antiviral,FBPA Giardia inh,HCV inhibitor,HCMV inh
CC(=O)Oc1ccc(-c2csc(Nc3ccc(S(N)(=O)=O)cc3)n2)cc1,-1%[46.1 µM],?,-21%,5%,?,-16
CCn1c(NCc2cccc(Cl)c2)nc2ccccc21,6%[46.1 µM],-6%[46.1 µM],-22%,/,/,0
CC(=O)c1c(C)[nH]c(C(=O)OCC(=O)NCCc2ccc(Cl)cc2)c1C,?,?,-3%,6%,11µM*,10
O=C(OCC1CCCO1)c1ccc2c(c1)N(Cc1ccccc1F)C(=O)c1ccccc1S2(=O)=O (centres undefined),/,3%[46.1 µM],3%,/,/,-11
Cc1ccc(OCc2cc(C(=O)NCCc3cccnc3)no2)cc1C,/,/,-8%,/,?,61
Fc1ccc(Nc2nc(-c3ccncc3)nc3ccccc23)cc1F,7.1µM*,6%[46.1 µM],?,10%,11µM*,12
c1ccc(CN2CCC(Nc3nc(-c4cccnc4)nc4ccccc34)CC2)cc1,10µM*,?,0%,-2%,?,-63*
CCn1c2ccccc2c2c3ncc4cccn4c3ccc21,13%[46.1 µM],2%[46.1 µM],-3%,-8%,11µM*,192
C[C@H]1[C@@H](NS(=O)(=O)c2cccs2)CC[C@@]23CCCN2C(=O)CCC[C@@H]13,/,/,/,/,/,3
COc1ccc(NC(=O)Nc2cc(C)cc(C)c2)cn1,8%[46.1 µM],9%[46.1 µM],-3%,-7%,-17%,-22
O=C(Nc1ccc2c(c1)CCC2)c1c(F)cccc1Cl,18%[46.1 µM],1%[46.1 µM],31%,-10%,10%,-61*
Cc1[nH]nc(C(F)(F)F)c1N=NN1CCOCC1,?,?,20µM*,/,16µM*,-11
C/C(=C\CNc1ncnc2nc[nH]c12)CO,/,/,-5%,4%,-65%,18
CC1CN(Cc2c(O)ccc3c(=O)c(-c4ccccc4)coc23)CC(C)O1 (centres undefined),-13%[46.1 µM],-28%,-19%,0%,-1%,?
Cc1ccc(C(=O)N/C(=C\c2ccc(Cl)cc2)C(=O)NC2CCCCC2)cc1,/,-9%[46.1 µM],3%,/,/,-98*
CCN1C[C@@]2(COC)C3[C@@H](OC)C4[C@@H]1C3([C@@H]1C[C@@]3(O)[C@H](OC(=O)c5ccccc5)[C@@H]1[C@]4(OC(C)=O)[C@@H](O)[C@@H]3OC)[C@H](OC)C[C@H]2O,1%,/,/,/,/,/
COc1ccc(-c2cc(C(=O)Nc3ccc(C)cc3)no2)cc1,9%,0%,23%,6%,23%,43
Cc1ccc(S(=O)(=O)N2CCN(C(=O)C3CC3C)CC2)c(C)c1 (centres undefined),-16%,4%,-18%,/,14%,-27
CC(NC(=O)c1cccnc1)c1nnc2n1CCN(Cc1ccc(-c3ccccc3Cl)o1)CC2 (centres undefined),/,/,11%,/,/,/
C/C(=N\NC(=O)c1c[nH]c2ccccc12)c1ccccn1,?,2µM*,8%,?,?,-82*
NC(=O)C1(N2CCCCC2)CCN(C(=O)Nc2ccc(Cl)c(Cl)c2)CC1,1%[46.1 µM],7%[46.1 µM],-20%,/,/,139
COC(=O)C1=C(C(=O)OC)[C@@H]2N(C)c3ccccc3[C@@]23CCC(=O)N(Cc2cc(OC)c(OC)c(OC)c2)C3=N1,-12%[14.2 µM],/,/,/,/,/
COC(=O)[C@]12C[C@H](CC(=O)NCc3ccccc3)C(=O)N(Cc3ccccc3)C1=C[C@H](C(C)C)O[C@@H]2C1CC1,/,/,/,/,/,-17
CCN1CCC(N[C@H]2C[C@@H](C(=O)NC)N(Cc3cccc4ccccc34)C2)CC1,/,/,6%,/,/,/
Cn1c(=O)oc2cc(S(=O)(=O)N3CCCC(C(=O)NCCc4ccc(Cl)cc4)C3)ccc21 (centres undefined),0%[46.1 µM],-4%[46.1 µM],0%,/,/,-19
SMILES,Marburg entry inh,LASV entry inh,FMDV antiviral,FBPA Giardia inh,HCV inhibitor,HCMV inh
CN1CCN(c2ccccc2NC(=O)c2ccc([N+](=O)[O-])o2)CC1,?,-20%,-3%,/,?,/
CN(Cc1ccccc1)C(=O)CSc1nc2ccsc2c(=O)n1-c1ccc(F)cc1,/,-3%[46.1 µM],-5%,/,/,?
Cc1cc(C)c(C(=O)/C=C/c2ccc(C(C)C)cc2)c(=O)[nH]1,?,?,32µM*,13%,-10%,-103*
Fc1ccc(CN2CCN(c3ncnc4scc(-c5ccc(F)cc5)c34)CC2)cc1,/,/,?,14%,-25%,-86*
CC(Oc1cc(-n2cnc3ccc(OC4CCN(C)CC4)cc32)sc1C(N)=O)c1ccccc1Cl (centres undefined),/,0.2µM*,/,/,/,/
CSc1ccc(CN(C)C(=O)c2cccc(S(=O)(=O)N3CCN(Cc4ccccc4)CC3)c2)cc1,?,-17%,16µM*,/,?,?
Cc1ccccc1C(OCCN(C)C)c1ccccc1 (centres undefined),13µM*!,?,-10%,-3%,?,-27
Cc1c(N=Nc2c(O)n(C)c(=O)n(C)c2=O)c(=O)n(-c2ccccc2)n1C,8%,0%,?,2%,31%,-4
CN(C)CC1CCn2c(c(C3=C(c4cn(C)c5ccccc45)C(=O)NC3=O)c3ccccc32)C1 (centres undefined),/,/,/,-8%,/,/
CCN(CC)C(=O)Oc1ccc(Br)c2ccccc12,?,?,-28%,-6%,?,-30
Cc1sc2nc(SCc3ccccc3)n(Cc3ccco3)c(=O)c2c1C,?,?,19%,3%,-10%,-36
CC1=Nc2ccccc2N=C(NC(=O)CSC(=S)N2CCCCC2)C1c1ccccc1 (centres undefined),10µM*,-5%[46.1 µM],-12%,-9%,?,10
COc1ccc(-c2csc(Nc3ccc(S(N)(=O)=O)cc3)n2)cc1,-10%,?,?,0%,5µM*,-30
O=C(CN1C(=O)CCc2cc(Br)ccc21)Nc1ccc(OC(F)(F)F)cc1,/,-6%[46.1 µM],-12%,/,/,11
CCN(CC)CCn1c(NS(=O)(=O)c2ccc(C)cc2)nc2ccccc21,16%,0%,10%,/,10%,19
CCOC(=O)/C=C/CCC/C=C/C(=O)c1ccccc1,?,/,/,0%,/,/
Cc1cc(NC(=O)CCN2C(=O)C3C4CCC(C4)C3C2=O)c(C)cc1Br (centres undefined),2%,1%,?,1%,?,-107*
OCCCc1nc2n(n1)C(c1cccs1)C=C(c1ccccc1)N2 (centres undefined),7%,/,/,-11%,/,/
COc1cccc(/C=C/c2nc(C#N)c(N3CCCCC3)o2)c1,1%[46.1 µM],-18%[46.1 µM],0%,/,/,-8
Cc1ccc(OCc2cc(C(=O)NC(C)Cc3cccnc3)no2)cc1C (centres undefined),/,/,2%,/,?,-19
CC[C@H](CO)Nc1nc(Nc2cccc(Cl)c2)c2ncn(C(C)C)c2n1,/,/,7%,-17%,?,-65*
CCC(C)NC(=O)C1CCC(=O)N(c2ccc3c(c2)OCO3)C1c1ccc(OC)cc1 (centres undefined),/,/,-16%,-2%,-4%,-62*
CC1CCC(C(C)C)C(OC(=O)Cn2c(-c3ccc(Cl)cc3)[n+](C)c3ccccc32)C1 (centres undefined),/,/,?,-1%,?,-100*
COc1ccc(C(=O)NCCS(=O)(=O)NCc2ccccc2)cc1,-19%,-1%,25%,/,-1%,-98*
Cc1ccc(O)c(C(=O)c2cc(C#N)c3nc4ccccc4n3c2)c1,-1%[46.1 µM],3%,?,-6%,5µM*,-13
CCc1ccc(NC(=O)CC2C(=O)N(c3ccc(Cl)cc3)C(=O)N2Cc2ccco2)cc1 (centres undefined),/,-27%[46.1 µM],6%,/,/,23
COc1cccc(C(=O)NCC2CCN(C(=O)C(=O)c3cc4ccccc4o3)CC2)c1,/,/,/,/,/,41

# From PubChem BioAssay
